These results are taken from PubChem BioAssay (NCATS).

Records with an inconclusive call do not appear. Activity calls are given as the source filed them. Unless noted, calls follow the shape of the dose curve; as a rule, active = well fitted inhibition curve with a large enough effect; inconclusive = small, poorly fitted or top-dose-only effect; inactive = flat fitted curve, though single readings scatter.

A short description of assay [1]: qHTS drug screen for cell cycle checkpoint inhibitors in PARPi-resistant BRCA-mutant ovarian cancer cell lines. (AID 1963452; calls by dose curve). The settings on record: PEO1/OlaR viability, CellTiter-Glo luminescence, 96 h, stronger effect = lower value. The procedure, abridged: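 PEO1, PEO4 and PEO1/OlaR ovarian cancer cells, 600 per well, exposed 96 h at 37C to a dilution series. Viability read by CellTiter-Glo luminescence, normalized to DMSO and empty wells; activity summarized as Z-AUC.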
(In general: qHTS replaces the single test concentration by a dilution series.)

A short description of assay [2]: qHTS for identification of novel therapeutic agents for treatment of microphthalmiaassociated transcription factor (MiT) renal cell carcinoma (RCC) (AID 1963991; calls by dose curve; also: potency is read from the fitted curve at half-maximal effect). The settings on record: CellTiter-Glo, 48 h; for Potency: active = Z-AUC below -0.8 in all three lines; for z-score: stronger effect = lower value. The method, boiled down: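 Three TFE3-fusion RCC lines (UOK109, UOK124, UOK145), 500 cells/well in complete medium, were treated with MIPE 4.0 compounds for 48 hours at 37 C. Viability was by CellTiter-Glo luminescence, normalized to DMSO (100%) and empty wells (0%); curves fitted over 11 concentrations.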

Assay [3] can be described thus: qHTS profiling for inhibitors of Plasmodium falciparum proliferation (AID 504749). Also: potency is read from the fitted curve at half-maximal effect.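 As to activity, negative = inhibition: 0% = DMSO vehicle and full inhibition = artemisinin control.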 As to all read-outs here: nearly all actives have a fitted effect of over 60% in size. The settings on record: P. falciparum in erythrocytes, SYBR Green DNA, 72 h; for activity, negative = inhibition: at 28.7 µM (top of the series). The method, boiled down:
(§1)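 SYBR Green fluorescence (ex 485 nm, em 535 nm) reports parasite DNA after 72 h compound exposure of infected red cells at 0.3% parasitemia, 2.5% hematocrit; signal normalized to 0.29 uM artemisinin and vehicle wells.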

The test system of another assay is 3D7. The description is as above. The settings on record: P. falciparum in erythrocytes, SYBR Green DNA, 72 h; series mostly up to 28.7 µM. The procedure, abridged:
as §1

A further assay has as its system 7G8. The description is as above. The settings on record: P. falciparum in erythrocytes, SYBR Green DNA, 72 h; series mostly up to 28.7 µM. The procedure, abridged:
as §1

The test system of a further assay is AA1029. The assay is described as above. The settings on record: P. falciparum in erythrocytes, SYBR Green DNA, 72 h; series mostly up to 28.7 µM. The method, boiled down:
as §1

Another assay has as its system AS120. Described as above. The settings on record: P. falciparum in erythrocytes, SYBR Green DNA, 72 h; series mostly up to 28.7 µM. The method, boiled down:
as §1

The next assay concerns ATS189. The assay is described as above. The settings on record: P. falciparum in erythrocytes, SYBR Green DNA, 72 h; series mostly up to 28.7 µM. The method, boiled down:
as §1

The next assay deals with ATS95. Described as above. The settings on record: P. falciparum in erythrocytes, SYBR Green DNA, 72 h; series mostly up to 28.7 µM. The procedure, abridged:
as §1

In the next assay the test system is C2A. The assay is described as above. The settings on record: P. falciparum in erythrocytes, SYBR Green DNA, 72 h; series mostly up to 28.7 µM. The method, boiled down:
as §1

Another assay relates to CP185. Described as above. The settings on record: P. falciparum in erythrocytes, SYBR Green DNA, 72 h; series mostly up to 28.7 µM. The method, boiled down:
as §1

A further assay relates to CP191. The assay is described as above. The settings on record: P. falciparum in erythrocytes, SYBR Green DNA, 72 h; series mostly up to 28.7 µM. The method, boiled down: as §1
A further assay relates to CP192. The assay is described as above. The settings on record: P. falciparum in erythrocytes, SYBR Green DNA, 72 h; series mostly up to 28.7 µM. The method, boiled down:
as §1

For the next assay, the system named is CP194. Described as above. The settings on record: P. falciparum in erythrocytes, SYBR Green DNA, 72 h; series mostly up to 28.7 µM. The procedure, abridged:
as §1

A further assay concerns CP201. The description is as above. The settings on record: P. falciparum in erythrocytes, SYBR Green DNA, 72 h; series mostly up to 28.7 µM. The method, boiled down:
as §1

A further assay concerns CP203. Described as above. The settings on record: P. falciparum in erythrocytes, SYBR Green DNA, 72 h; series mostly up to 28.7 µM. The procedure, abridged: as §1
The test system of the next assay is CP211. The description is as above. The settings on record: P. falciparum in erythrocytes, SYBR Green DNA, 72 h; series mostly up to 28.7 µM. The method, boiled down:
as §1

The test system of another assay is CP215. The assay is described as above. The settings on record: P. falciparum in erythrocytes, SYBR Green DNA, 72 h; series mostly up to 28.7 µM. The procedure, abridged:
as §1

For a further assay, the system named is CP217. The assay is described as above. The settings on record: P. falciparum in erythrocytes, SYBR Green DNA, 72 h; series mostly up to 28.7 µM. The method, boiled down: as §1
In the next assay the test system is CP237. Described as above. The settings on record: P. falciparum in erythrocytes, SYBR Green DNA, 72 h; series mostly up to 28.7 µM. The procedure, abridged:
as §1

[4] abbreviates: measured here: PEO1 parental Z-AUC.
Setting [5] is: TFE3-RCC UOK109 viability, measured here: UOK109 Z-AUC.
Setting [6] is: TFE3-RCC viability, measured here: UOK124 Z-AUC.
Setting [7] is: TFE3-RCC viability, measured here: UOK145 Z-AUC.

On to `CC(C)C[C@H](NC(=O)CNC(=O)c1cc(Cl)ccc1Cl)B(O)O`, for which the Z-AUC is -0.869 (inactive) in assay [1], -1.48 in assay [1] (setting [4]) and -1.83 in [1] (measured here: PEO4 Z-AUC). For the same compound, the Potency in assay [2] (TFE3-RCC UOK109 viability) was 0.372 µM (active). Also, the z-score in [2] (setting [5]) is -1.3; in assay [2] (setting [6]), -1.47; in [2] (setting [7]) it was -2.81.

Consider `CNC(=O)CN1CCC(Oc2cc3c(Nc4cccc(Cl)c4F)ncnc3cc2OC)CC1`, for which the results for the Z-AUC in assay [1], in assay [1] (setting [4]) and in [1] (measured here: PEO4 Z-AUC) were 0.332 (inactive), 0.682 and 0.199, respectively. For the same compound, in [2] (TFE3-RCC UOK109 viability), the Potency was 1.87 µM (active). The z-score in [2] (setting [5]) is -2.86; in assay [2] (setting [6]), -2.18; in assay [2] (setting [7]) it was -1.75.

For the compound `C1Cc2[nH]nc(-c3nn[nH]n3)c2C1`, the Z-AUC in [1] was -0.759 (inactive); in assay [1] (setting [4]), -0.47; in assay [1] (measured here: PEO4 Z-AUC) it was -0.646. The z-score in assay [2] (setting [5]) is -0.0239; in [2] (setting [6]), 0.708; in assay [2] (setting [7]), 0.169.

As to `COc1cccc(Nc2c(C(N)=O)cnc3c(C)cc(S(=O)(=O)c4cccc(C(=O)N(C)C)c4)cc23)c1`, the results for the Z-AUC in assay [1], in assay [1] (setting [4]) and in assay [1] (measured here: PEO4 Z-AUC) were -0.363 (inactive), 0.84 and 0.84, respectively. Further, the z-score in [2] (setting [5]) turned out to be 1.38; in assay [2] (setting [6]), 0.911; in [2] (setting [7]) it was 0.957.

Regarding `COc1cc(=C2C=c3ccccc3=N2)[nH]c1=Cc1[nH]c(C)cc1C`, the Potency in assay [2] (TFE3-RCC UOK109 viability) is 8.33 µM (active). The z-score in [2] (setting [5]) was -1.08; in assay [2] (setting [6]) it was -0.978; in [2] (setting [7]) it was -0.974.

In the case of `CCC1=C[C@@H]2CN(C1)Cc1c([nH]c3ccccc13)[C@@](C(=O)OC)(c1cc3c(cc1OC)N(C)[C@@H]1[C@@](O)(C(=O)OC)[C@H](OC(C)=O)[C@]4(CC)C=CCN5CC[C@]31[C@@H]54)C2`, the Potency was 3.16 µM (active) in assay [3] (parasite line A); 5.01 µM (active) in assay [3] (parasite line B); 3.16 µM (active) in the assay with 3D7; 2.24 µM (active) in the assay with 7G8; 1.58 µM (active) in the assay on AA1029; 1.41 µM (active) in the assay on AS120. Moreover, the Potency with ATS189 is 1.78 µM (active); in the assay with ATS95, 2 µM (active); with C2A, 1.26 µM (active); with CP185 it was 3.16 µM (active); in the assay with CP191, 3.98 µM (active); in the assay on CP192 it was 4.26 µM (active). The Potency was 3.38 µM (active) in the assay with CP194; 4.78 µM (active) in the assay with CP201; 3.01 µM (active) with CP203; 3.38 µM (active) in the assay on CP211; 2.13 µM (active) in the assay on CP215; 2.51 µM (active) in the assay with CP217. For the same compound, the Potency in the assay with CP237 was 3.98 µM (active).

Consider `O=c1[nH]c(=O)n(C2CCCO2)cc1F` (stereo not drawn), for which the Z-AUC in assay [1] was 1.33 (inactive); in [1] (setting [4]) it was 1.12; in [1] (measured here: PEO4 Z-AUC) it was 0.998. For the same compound, the values for the z-score in [2] (setting [5]), in [2] (setting [6]) and in assay [2] (setting [7]) were 0.952, 1.45 and 0.901, respectively. The activity, negative = inhibition in [3] (parasite line A) is 8.19% (inactive); in assay [3] (parasite line B), 12.8% (inactive). Moreover, the Potency entry in the assay with 3D7, with 7G8, in the assay on AA1029, with AS120, with ATS189 and with ATS95 was “inactive” each time. Moreover, the Potency entry with C2A, in the assay on CP185, with CP191, in the assay with CP192, in the assay with CP194 and with CP201 was “inactive” throughout. In addition, the Potency entry in the assay with CP203, in the assay with CP211, in the assay with CP217 and with CP237 was “inactive” throughout.
